Results on ten molecules are retold here after PubChem BioAssay (NCI).

The panel holds about 79,000 compounds, 15% with a hit somewhere; the sample as a whole holds those more often. A number with no mark means an inactive call. The source made the active and inactive calls. Cut-off read from the data, not from the text of the source: active = growth inhibition above about 70%; inactive = the rest.

Experiment [1] can be described thus: NCI Yeast Anticancer Drug Screen. Data for the rad50 strain (AID 155).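 Note: 0% = growth of vehicle-only cultures of the same strain.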 The conditions noted are these: S. cerevisiae rad50 strain growth inhibition, hits give high values. In short, it runs like this:
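A DNA repair-deficient yeast mutant serves as the test organism; compound-induced growth inhibition is calculated against vehicle-treated cells.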

Experiment [2] is described as follows: NCI Yeast Anticancer Drug Screen. Data for the mec2-1 strain (AID 157). The conditions noted are these: S. cerevisiae mec2-1 strain, hits give high values. The method in brief: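 Compounds were applied to mec2-1 yeast cells. Their growth was then compared with that of vehicle-treated cultures to give growth inhibition.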
Experiment [3] is described as follows: NCI Yeast Anticancer Drug Screen. Data for the sgs1 mgt1 strain (AID 161).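 Note: 0% = growth of cultures given vehicle only.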 The conditions noted are these: S. cerevisiae sgs1 mgt1 strain, hits give high values. In short, it runs like this: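 This yeast growth screen uses a strain with defined DNA-repair lesions; compound-treated growth is compared with vehicle-treated growth.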
Experiment [4] is described as follows: NCI Yeast Anticancer Drug Screen. Data for the cln2 rad14 strain (AID 165).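 Note: 0% = growth equal to vehicle treated cultures.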 The conditions noted are these: S. cerevisiae cln2 rad14 strain, hits give high values. In short, it runs like this:
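Strain: cln2 rad14 yeast, altered in cell cycle control and DNA damage repair. Read-out: growth inhibition vs vehicle.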

Experiment [5] can be described thus: NCI Yeast Anticancer Drug Screen. Data for the bub3 strain (AID 167). The conditions noted are these: S. cerevisiae bub3 mutant strain, hits give high values. The method in brief:
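Inhibition values come from growth of compound-treated mutant yeast normalised to vehicle-treated controls.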

The nature of experiment [6]: NCI Yeast Anticancer Drug Screen. Data for the mlh1 rad18 strain (AID 175). The conditions noted are these: S. cerevisiae mlh1 rad18 strain growth inhibition, hits give high values. In short, it runs like this: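 A repair-deficient yeast strain is exposed to test compound, and growth is scored relative to vehicle-treated controls.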
Setting [7] is: at 5.0 µM (retest, dose inferred, filed as 0.5).
Setting [8] is: at 50.0 µM (retest, dose inferred, filed as 5.0).

Take `O=[N+]([O-])c1ccc(N2CCN(Cc3ccccc3)CC2)c2c1no[n+]2[O-]`: the growth inhibition is 50% in experiment [1] (setting [7]); 97% (active) in experiment [1] (setting [8]); 90.1% (active) in experiment [1] (at 50.0 µM); 18% in experiment [2] (setting [7]); 98% (active) in experiment [2] (setting [8]); 93.1% (active) in experiment [2] (at 50.0 µM). In addition, the growth inhibition in experiment [3] (setting [7]) is 34%; in experiment [3] (setting [8]) it was 92% (active); in experiment [3] (at 50.0 µM), 89.5% (active); in experiment [4] (setting [7]), 4%; in experiment [4] (setting [8]) it was 22%; in experiment [4] (at 50.0 µM), 72.5% (active). For the same molecule, the growth inhibition in experiment [5] (setting [7]) was 11%; in experiment [5] (setting [8]), 78% (active); in experiment [5] (at 50.0 µM), 90% (active); in experiment [6] (setting [7]), 39%; in experiment [6] (setting [8]) it was 97% (active); in experiment [6] (at 50.0 µM), 88.3% (active).

`CCCCCCCCc1cc(Cl)c(O)c(Cl)c1`: the growth inhibition in experiment [1] (setting [7]) was 3%; in experiment [1] (setting [8]), 75% (active); in experiment [1] (at 50.0 µM), 99.5% (active); in experiment [2] (setting [7]) it was -8%; in experiment [2] (setting [8]), 90% (active); in experiment [2] (at 50.0 µM), 99.6% (active). The growth inhibition in experiment [3] (setting [7]) is -14%; in experiment [3] (setting [8]), 98% (active); in experiment [3] (at 50.0 µM), 99.2% (active); in experiment [4] (setting [7]) it was -13%; in experiment [4] (setting [8]), 97% (active); in experiment [4] (at 50.0 µM) it was 99.6% (active). Besides, the growth inhibition in experiment [5] (setting [7]) was -11%; in experiment [5] (setting [8]) it was 66%; in experiment [5] (at 50.0 µM) it was 98.7% (active); in experiment [6] (setting [7]) it was -10%; in experiment [6] (setting [8]) it was 98% (active); in experiment [6] (at 50.0 µM), 99.3% (active).

`NC(=S)Nc1ccc2c(c1)Cc1ccccc1-2`: the growth inhibition is 2% in experiment [1] (setting [7]); 29% in experiment [1] (setting [8]); 64.5% in experiment [1] (at 50.0 µM); -4% in experiment [2] (setting [7]); 3% in experiment [2] (setting [8]); -0.4% in experiment [2] (at 50.0 µM). For the same molecule, the growth inhibition in experiment [3] (setting [7]) is 2%; in experiment [3] (setting [8]), 23%; in experiment [3] (at 50.0 µM), 59.9%; in experiment [4] (setting [7]) it was -5%; in experiment [4] (setting [8]), -10%; in experiment [4] (at 50.0 µM), 23.4%. Besides, the growth inhibition in experiment [5] (setting [7]) is 0%; in experiment [5] (setting [8]), 58%; in experiment [5] (at 50.0 µM) it was 47%; in experiment [6] (setting [7]), 7%; in experiment [6] (setting [8]), 38%; in experiment [6] (at 50.0 µM), 60.4%.

Take `Oc1c(Cl)cc(Cl)cc1C(c1cc(Cl)cc(Cl)c1O)C(Cl)(Cl)Cl`: the growth inhibition is -2% in experiment [1] (setting [7]); 99% (active) in experiment [1] (setting [8]); 99% (active) in experiment [1] (at 50.0 µM); 0% in experiment [2] (setting [7]); 100% (active) in experiment [2] (setting [8]); 99.5% (active) in experiment [2] (at 50.0 µM). In addition, the growth inhibition is -4% in experiment [3] (setting [7]); 99% (active) in experiment [3] (setting [8]); 99.5% (active) in experiment [3] (at 50.0 µM); -2% in experiment [4] (setting [7]); 97% (active) in experiment [4] (setting [8]); 98.7% (active) in experiment [4] (at 50.0 µM). Also, the growth inhibition is -2% in experiment [5] (setting [7]); 99% (active) in experiment [5] (setting [8]); 99.2% (active) in experiment [5] (at 50.0 µM); 0% in experiment [6] (setting [7]); 99% (active) in experiment [6] (setting [8]); 99.2% (active) in experiment [6] (at 50.0 µM).

With `O=C(O)CCCOc1cc(-c2ccccc2F)nc2cc3c(cc12)OCO3`, the growth inhibition in experiment [1] (setting [7]) is 11%; in experiment [1] (setting [8]), 36%; in experiment [1] (at 50.0 µM) it was 76.8% (active); in experiment [2] (setting [7]) it was 3%; in experiment [2] (setting [8]), 31%; in experiment [2] (at 50.0 µM), 80.8% (active). Also, the growth inhibition in experiment [3] (setting [7]) is 13%; in experiment [3] (setting [8]), 27%; in experiment [3] (at 50.0 µM), 71% (active); in experiment [4] (setting [7]), 5%; in experiment [4] (setting [8]) it was 46%; in experiment [4] (at 50.0 µM) it was 71.3% (active). Also, the growth inhibition in experiment [5] (setting [7]) is 9%; in experiment [5] (setting [8]), 47%; in experiment [5] (at 50.0 µM) it was 77.9% (active); in experiment [6] (setting [7]), 7%; in experiment [6] (setting [8]), 52%; in experiment [6] (at 50.0 µM), 54%.

Take `CCCN(CCC)C(=O)c1ccc(C)cc1`: the growth inhibition was 1% in experiment [1] (setting [7]); 21% in experiment [1] (setting [8]); 4.3% in experiment [1] (at 50.0 µM); 2% in experiment [2] (setting [7]); 5% in experiment [2] (setting [8]); 97.9% (active) in experiment [2] (at 50.0 µM). In addition, the growth inhibition in experiment [3] (setting [7]) is 2%; in experiment [3] (setting [8]), 5%; in experiment [3] (at 50.0 µM) it was 0.05%; in experiment [4] (setting [7]), 3%; in experiment [4] (setting [8]), 24%; in experiment [4] (at 50.0 µM) it was -17.1%. Moreover, the growth inhibition in experiment [5] (setting [7]) was 3%; in experiment [5] (setting [8]), 28%; in experiment [5] (at 50.0 µM), 2.9%; in experiment [6] (setting [7]), -3%; in experiment [6] (setting [8]) it was 17%; in experiment [6] (at 50.0 µM), 7.2%.

Take `COc1cc(-c2ccc(-[n+]3nc(-c4ccc([N+](=O)[O-])cc4)nn3-c3ccc([N+](=O)[O-])cc3)c(OC)c2)ccc1-[n+]1nc(-c2ccc([N+](=O)[O-])cc2)nn1-c1ccc([N+](=O)[O-])cc1`: the growth inhibition was 95% (active) in experiment [1] (setting [7]); 94% (active) in experiment [1] (setting [8]); 89.5% (active) in experiment [1] (at 50.0 µM); 98% (active) in experiment [2] (setting [7]); 98% (active) in experiment [2] (setting [8]); 91.4% (active) in experiment [2] (at 50.0 µM). The growth inhibition in experiment [3] (setting [7]) was 94% (active); in experiment [3] (setting [8]) it was 96% (active); in experiment [3] (at 50.0 µM), 90.2% (active); in experiment [4] (setting [7]), 96% (active); in experiment [4] (setting [8]), 97% (active); in experiment [4] (at 50.0 µM), 88.5% (active). Besides, the growth inhibition in experiment [5] (setting [7]) was 97% (active); in experiment [5] (setting [8]) it was 97% (active); in experiment [5] (at 50.0 µM) it was 90.2% (active); in experiment [6] (setting [7]) it was 97% (active); in experiment [6] (setting [8]) it was 96% (active); in experiment [6] (at 50.0 µM), 90% (active).

As to `CCCCCCC1N=C(N)N=C(N)N1c1cccc(Cl)c1` (stereo not given), the growth inhibition in experiment [1] (setting [7]) is 17%; in experiment [1] (setting [8]) it was 61%; in experiment [1] (at 50.0 µM) it was -25.1%; in experiment [2] (setting [7]), 10%; in experiment [2] (setting [8]), 56%; in experiment [2] (at 50.0 µM) it was 48.8%. Besides, the growth inhibition in experiment [3] (setting [7]) is 8%; in experiment [3] (setting [8]), 55%; in experiment [3] (at 50.0 µM), 46.4%; in experiment [4] (setting [7]), 1%; in experiment [4] (setting [8]) it was 24%; in experiment [4] (at 50.0 µM), -53.5%. In addition, the growth inhibition in experiment [5] (setting [7]) was 34%; in experiment [5] (setting [8]), 81% (active); in experiment [5] (at 50.0 µM) it was 52.9%; in experiment [6] (setting [7]), 7%; in experiment [6] (setting [8]) it was 98% (active); in experiment [6] (at 50.0 µM) it was 89.6% (active).

As for `CCCCCCCCCCCC1=NCCCN1CCCC`, the growth inhibition in experiment [1] (setting [7]) was 10%; in experiment [1] (setting [8]), 99% (active); in experiment [1] (at 50.0 µM), 88.3% (active); in experiment [2] (setting [7]) it was 0%; in experiment [2] (setting [8]), 99% (active); in experiment [2] (at 50.0 µM), 99.2% (active). In addition, the growth inhibition in experiment [3] (setting [7]) was 26%; in experiment [3] (setting [8]) it was 100% (active); in experiment [3] (at 50.0 µM), 84.3% (active); in experiment [4] (setting [7]), 4%; in experiment [4] (setting [8]), 99% (active); in experiment [4] (at 50.0 µM), 72% (active). In addition, the growth inhibition in experiment [5] (setting [7]) is 22%; in experiment [5] (setting [8]), 100% (active); in experiment [5] (at 50.0 µM), 98.7% (active); in experiment [6] (setting [7]), 28%; in experiment [6] (setting [8]) it was 99% (active); in experiment [6] (at 50.0 µM), 95.3% (active).

In the case of `CC(C)(C)N/N=C(/Cc1nc2c3c(ccc2[nH]c1=O)C(=O)c1ccccc1C3=O)C(=O)NC1=C(Cl)C(=O)c2ccccc2C1=O`, the growth inhibition in experiment [1] (setting [7]) is 27%; in experiment [1] (setting [8]), 91% (active); in experiment [1] (at 50.0 µM), 82.8% (active); in experiment [2] (setting [7]) it was 0%; in experiment [2] (setting [8]) it was 62%; in experiment [2] (at 50.0 µM) it was 46.6%. Further, the growth inhibition in experiment [3] (setting [7]) was 27%; in experiment [3] (setting [8]) it was 77% (active); in experiment [3] (at 50.0 µM) it was 67.8%; in experiment [4] (setting [7]) it was -24%; in experiment [4] (setting [8]), 39%; in experiment [4] (at 50.0 µM), 21.7%. Besides, the growth inhibition in experiment [5] (setting [7]) was 13%; in experiment [5] (setting [8]), 83% (active); in experiment [5] (at 50.0 µM), 67.1%; in experiment [6] (setting [7]) it was 21%; in experiment [6] (setting [8]), 79% (active); in experiment [6] (at 50.0 µM), 42.4%.
